The panel holds about 83,000 compounds, 20% with a hit somewhere; the sample as a whole holds those more often.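 48-hour exposure, single concentration, 96-well plates; percent growth endpoint where 0 means no net growth. Active: below 10.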 Activity calls are given as the source filed them.
How the values were obtained:
Experiment in all cases: NCI-60 one-dose screen, 48 h (100 = growth as untreated, 0 = no growth, -100 = all killed)
Details in all cases: 10 µM unless noted
[1] = system: NCI-H23 lung
[2] = system: NCI-H322M lung
[3] = system: HOP-62 NSCLC
[4] = system: NCI-H460 lung
[5] = system: HOP-92 NSCLC
[6] = system: NCI-H522 lung
[7] = system: A549/ATCC NSCLC
[8] = system: 786-0 renal
[9] = system: COLO 205 colon
[10] = system: DU-145 prostate
[11] = system: K-562 leukemia
[12] = system: MALME-3M melanoma
[13] = system: MDA-MB-231 breast
[14] = system: RXF 393 renal
[15] = system: SF-268 CNS
[16] = system: SF-295 CNS
[17] = system: SF-539 CNS
[18] = system: UACC-257 melanoma
[19] = system: M14 melanoma
[20] = system: HCT-15 colon

Measured: growth

O=C1c2ccccc2C(=O)c2c1ccc1[nH]c(CCl)nc21
inactive: [1] 15% | [2] 62.5% | [3] 25.3% | [5] 32% | [7] 43.8% | [8] 28.9% | [9] 29.1% | [10] 17.1% | [12] 11.5% | [13] 37.4% | [14] 34.7% | [15] 24.9% | [16] 65.2% | [17] 37.9% | [18] 28.8% | [19] 33.5%
active: [4] 1.46% | [6] -31.5% | [11] 2.91% | [20] -24.8%

CCOC(=O)c1cnc2ccc(Cl)cc2c1NCCCN(C)C
active: [3] 8.63% | [4] 1.86% | [6] -17.5% | [7] 4.15% | [8] 8.14% | [11] 1.51% | [12] -6.52% | [14] -3.24% | [15] 1.81% | [17] -12.7% | [18] -3.99% | [19] 2.88%
inactive: [1] 22% | [2] 10.4% | [5] 41.1% | [9] 31.4% | [10] 19.2% | [13] 15.8% | [20] 26.2%

CN1CCN(c2nc(Nc3ccc(O)cc3)nc3ccccc23)CC1
inactive: [1] 74.8% | [2] 68% | [3] 74.5% | [4] 13.9% | [5] 89.6% | [6] 37.5% | [7] 42.5% | [8] 64.2% | [9] 44.1% | [10] 63% | [11] 42% | [12] 61.8% | [13] 66.2% | [14] 77.3% | [15] 52.5% | [17] 47.2% | [18] 59.2% | [19] 50.3% | [20] 32.5%

COc1cccc(C2=NN3C(C2)c2ccccc2OC3c2ccc(/C=C3\SC(=O)NC3=O)cc2)c1 (stereo not given)
inactive: [1] 92.3% | [2] 97.8% | [3] 110% | [4] 101% | [5] 106% | [6] 87.8% | [7] 103% | [8] 95.6% | [9] 119% | [10] 106% | [11] 105% | [12] 105% | [13] 95.4% | [14] 105% | [15] 94.6% | [16] 94.3% | [17] 102% | [18] 106% | [19] 104% | [20] 95.2%

COc1ccc(OC)c(N(CCN2C(=O)c3ccccc3C2=O)C(=O)CCl)c1
active: [3] -3% | [5] -11.4% | [6] -73.3% | [12] -36.4%
inactive: [1] 32.1% | [2] 97.7% | [4] 90.3% | [7] 76% | [8] 38.6% | [9] 80.6% | [10] 86.1% | [11] 102% | [13] 69.7% | [14] 58.7% | [15] 35.3% | [17] 23.1% | [18] 83% | [19] 84.2% | [20] 80.3%

O=C(Nc1nc2c(s1)CCc1c-2c(Br)n(Cc2ccccc2)c1Br)c1ccccc1
inactive: [1] 79.9% | [2] 58.9% | [3] 32.8% | [4] 40.8% | [5] 31.2% | [6] 61.9% | [7] 67.2% | [8] 56.7% | [9] 72.7% | [10] 74.5% | [11] 56.8% | [13] 36.6% | [14] 36.6% | [15] 60.7% | [16] 62.5% | [17] 18.1% | [18] 64.9% | [20] 81.6%
active: [12] -16.2%

CCOC(=O)c1cc2c(n1Cc1cccc(OC)c1)-c1oncc1CCC2
inactive: [1] 36.4% | [2] 74.8% | [3] 39.9% | [4] 17.9% | [5] 67.4% | [6] 14.5% | [7] 42.3% | [8] 51.7% | [10] 23.3% | [11] 10.8% | [13] 53.9% | [14] 21.4% | [15] 38.8% | [18] 42.7% | [20] 29.3%
active: [9] -17.5% | [12] -0.828% | [16] 7.73% | [17] 2.09%

COc1ccc(-n2c(C(O)c3ccccc3)nn(CN3CCOCC3)c2=S)cc1 (stereo not given)
inactive: [1] 99.4% | [2] 104% | [3] 101% | [4] 111% | [5] 82.6% | [6] 89.9% | [7] 103% | [8] 106% | [9] 112% | [10] 109% | [11] 110% | [12] 104% | [13] 97.6% | [15] 103% | [16] 79.7% | [17] 102% | [18] 105% | [19] 95.2% | [20] 113%

O=C(NC(=S)Nc1cccc(NC(=S)NC(=O)c2ccccc2)c1)c1ccccc1
active: [6] -9.46%
inactive: [1] 69.1% | [2] 89% | [3] 52.5% | [4] 46.4% | [5] 34.8% | [7] 57.6% | [8] 76.5% | [9] 56.5% | [10] 77.5% | [11] 68.7% | [12] 55.3% | [13] 56.7% | [14] 85.4% | [15] 56.1% | [17] 70% | [18] 44.7% | [19] 73.5% | [20] 73.5%

O=C(Cc1ccccc1)NC(c1ccc(Cl)cc1)c1c(O)ccc2ccccc12 (stereo not given)
active: [1] 4.5% | [4] 5.44% | [5] -19.9% | [6] -8.23% | [7] 9.06% | [9] -38.6% | [11] 8.85% | [13] -15.7% | [14] -6.64% | [16] -36.4% | [18] -9.13%
inactive: [2] 15.4% | [3] 30.9% | [8] 26% | [10] 33.6% | [15] 29.2% | [17] 40% | [19] 16.3% | [20] 15.4%

COc1ccc(C2c3ccc4ccccc4c3Oc3ncn(CCCn4ccnc4)c(=N)c32)cc1OC (stereo not given)
active: [16] -7.39%
inactive: [1] 60.6% | [2] 49.8% | [3] 73.4% | [4] 55.8% | [5] 24.3% | [6] 72.6% | [7] 55.3% | [8] 68.4% | [9] 53.4% | [10] 79% | [11] 15.6% | [13] 69.2% | [14] 73.2% | [15] 89.5% | [17] 67.8% | [18] 72.4% | [19] 49.6% | [20] 68.5%

COc1ccc(/C=C2\N=C(c3ccccc3)N(c3ccc(-c4nc5ccc(C)cc5s4)cc3)C2=O)cc1
inactive: [1] 87.1% | [2] 60.3% | [3] 99.2% | [4] 89.6% | [5] 82.4% | [6] 67.1% | [7] 70% | [8] 91% | [9] 97.1% | [10] 77.9% | [11] 82.4% | [12] 94.6% | [14] 99% | [15] 61.1% | [16] 75.5% | [17] 93.3% | [18] 111% | [19] 98.9% | [20] 82.1%

O=C(c1ccccc1)N(C(=S)NCCc1ccc(Cl)cc1)c1ccc(Cl)cc1
inactive: [1] 74.7% | [2] 75.9% | [3] 91.3% | [4] 80.1% | [5] 76.3% | [6] 92.1% | [7] 82.4% | [8] 57.2% | [9] 61.6% | [10] 29.3% | [13] 91.7% | [15] 33.2% | [16] 68.3% | [17] 36.9% | [18] 71.2% | [19] 71.2% | [20] 47.6%
active: [11] 4.72%

COc1cc(/C=C/C(=O)N2c3ccccc3CC2C)c(OC)c2c1OCO2 (stereo not given)
inactive: [1] 90.8% | [2] 101% | [3] 119% | [4] 98.2% | [5] 97.4% | [6] 81.5% | [7] 89.1% | [8] 94.9% | [9] 125% | [10] 94.5% | [12] 101% | [13] 92.2% | [15] 97% | [16] 83.6% | [17] 98.3% | [18] 100% | [19] 90.7% | [20] 69.8%

CC(=O)O[C@@H]1/C=C/C(=O)N[C@@H](C)CCC/C=C/[C@@H]2CCC[C@H]21
inactive: [1] 98.2% | [2] 93.2% | [3] 99% | [4] 107% | [5] 92.9% | [6] 37.9% | [7] 108% | [8] 101% | [9] 114% | [10] 112% | [11] 102% | [12] 117% | [13] 122% | [15] 104% | [16] 98.6% | [17] 94% | [18] 101% | [19] 103% | [20] 114%

Source: PubChem BioAssay (NCI)
